# Measurements taken from PubChem BioAssay (EPA / NIEHS).
# Active and inactive are the calls of the source. Rule for the calls: active = hit-call score of the fitted dose curve at least 0.9, where 1 is the maximum; inactive = score below 0.9.
# Legend:
# [1] = ATG_GLI_CIS: Attagene CIS-FACTORIAL HepG2 Assay for human Zinc Finger Protein GLI1 (AID 2282945); details: HepG2, Attagene cis-factorial reporter mRNA, GLI element; actives raise or lower the signal
# How it was run: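 Bidirectional curve fits relative to DMSO, using reporter mRNA levels from RT-PCR plus capillary electrophoresis. Cells were HepG2 transiently carrying cis-regulated reporter constructs, harvested 24 h after dosing.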
# [2] = molecular target: Bile acid receptor (Homo sapiens) (UniProt Q96RI1); experiment: ATG_IR1_CIS: Attagene CIS-FACTORIAL HepG2 Assay for human Nuclear Receptor Subfamily 1 Group H Member 4 (NR1H4), IR1 submotif (AID 2282946); details: IR1 reporter transcription, actives raise or lower the signal
# Bile acid receptor (Homo sapiens), sequence (Q96RI1 whole entry, looked up): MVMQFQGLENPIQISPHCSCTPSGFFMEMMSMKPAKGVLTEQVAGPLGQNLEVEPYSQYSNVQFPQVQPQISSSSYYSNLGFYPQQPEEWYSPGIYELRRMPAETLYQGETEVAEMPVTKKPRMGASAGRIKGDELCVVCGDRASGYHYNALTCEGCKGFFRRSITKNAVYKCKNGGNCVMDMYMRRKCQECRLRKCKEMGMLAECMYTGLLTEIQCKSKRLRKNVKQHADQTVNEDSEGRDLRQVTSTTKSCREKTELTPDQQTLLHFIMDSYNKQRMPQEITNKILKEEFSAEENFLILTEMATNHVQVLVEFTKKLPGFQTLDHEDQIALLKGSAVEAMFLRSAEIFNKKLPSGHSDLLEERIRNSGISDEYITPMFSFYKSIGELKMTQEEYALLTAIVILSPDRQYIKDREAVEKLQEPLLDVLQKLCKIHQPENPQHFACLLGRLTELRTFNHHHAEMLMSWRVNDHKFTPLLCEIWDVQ
# How it was run: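 HepG2 cells transiently transfected with multiplexed cis-element reporter units read endogenous transcription factor activity. After 24 h compound exposure, reporter mRNA was quantified by RT-PCR, fluorescent labelling, HpaI digestion and capillary electrophoresis; bidirectional fitting versus DMSO baseline.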
# [3] = ATG_ISRE_CIS: Attagene CIS-FACTORIAL HepG2 Assay for human Interferon Regulatory Factor 1 (IRF1) binding to an Interferon-Stimulated Response Element (ISRE) (AID 2282948); details: HepG2 ISRE cis-reporter (Attagene), mRNA transcription readout; actives raise or lower the signal
# How it was run: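 Signal reflects induction or loss of ISRE-linked reporter mRNA in transiently transfected HepG2 cells after a 24 h treatment, detected by fluorescent RT-PCR fragments on capillary electrophoresis and normalised to DMSO.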
# [4] = ATG_M_32_CIS: Attagene CIS-FACTORIAL HepG2 Assay for M32 Transcription Factor (Internal Marker) (AID 2282949); details: HepG2 Attagene cis-factorial M32 reporter, mRNA; actives raise or lower the signal;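 note: background control marker of the multiplexed CIS panel rather than a real target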
# How it was run: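 Using DMSO as baseline, bidirectional curve fits were applied to reporter mRNA signals. These came from transiently transfected HepG2 cells exposed for 24 h, with RNA analysed by RT-PCR, FAM primer extension, HpaI digestion and CE.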
# [5] = ATG_M_06_CIS: Attagene CIS-FACTORIAL HepG2 Assay for M06 Transcription Factor (Internal Marker) (AID 2282950); details: HepG2 Attagene CIS-FACTORIAL M06 internal marker reporter; actives raise or lower the signal
# How it was run: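 Cells (HepG2, transiently carrying cis-driven reporter units) receive chemical for 24 h before RNA isolation. Reporter cDNA is PCR-amplified, FAM-labelled by primer extension, HpaI-digested and sized on a capillary analyser.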
# [6] = molecular target: Hypoxia-inducible factor 1-alpha (Homo sapiens) (UniProt Q16665); experiment: ATG_HIF1a_CIS: Attagene CIS-FACTORIAL HepG2 Assay for human Hypoxia Inducible Factor 1 (HIF1A) (AID 2282951); details: HepG2 Attagene cis-factorial HIF1a reporter transcription; actives raise or lower the signal
# Hypoxia-inducible factor 1-alpha (Homo sapiens), sequence (Q16665 whole entry, looked up): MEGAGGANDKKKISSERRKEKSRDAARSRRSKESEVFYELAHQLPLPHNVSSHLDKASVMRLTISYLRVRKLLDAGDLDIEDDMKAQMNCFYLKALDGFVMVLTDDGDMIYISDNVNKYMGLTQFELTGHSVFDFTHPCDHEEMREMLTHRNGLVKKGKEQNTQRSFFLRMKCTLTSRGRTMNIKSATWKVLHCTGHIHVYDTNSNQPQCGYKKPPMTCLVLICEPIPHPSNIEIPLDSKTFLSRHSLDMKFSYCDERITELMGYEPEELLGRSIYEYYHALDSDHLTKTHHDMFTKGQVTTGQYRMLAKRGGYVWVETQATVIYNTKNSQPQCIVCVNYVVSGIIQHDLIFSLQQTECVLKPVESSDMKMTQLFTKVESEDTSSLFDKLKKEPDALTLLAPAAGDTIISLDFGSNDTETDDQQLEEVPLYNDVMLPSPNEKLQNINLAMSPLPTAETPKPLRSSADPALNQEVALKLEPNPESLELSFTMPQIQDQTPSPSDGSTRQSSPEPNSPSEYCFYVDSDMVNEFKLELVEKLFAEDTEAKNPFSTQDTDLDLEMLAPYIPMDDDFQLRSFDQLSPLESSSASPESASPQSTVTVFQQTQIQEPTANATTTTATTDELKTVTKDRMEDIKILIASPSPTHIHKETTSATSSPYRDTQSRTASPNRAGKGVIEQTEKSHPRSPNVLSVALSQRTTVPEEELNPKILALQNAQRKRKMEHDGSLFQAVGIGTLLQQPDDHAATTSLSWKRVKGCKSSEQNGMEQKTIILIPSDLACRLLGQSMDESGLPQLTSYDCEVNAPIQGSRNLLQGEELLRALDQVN
# How it was run: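 RT-PCR/capillary electrophoresis fluorescence readout of reporter transcripts from endogenous-TF-driven cis elements in transfected HepG2 cells, 24 h exposure; activity fitted in both directions against DMSO controls.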
# [7] = molecular target: Hepatocyte nuclear factor 6 (Homo sapiens) (UniProt Q9UBC0); experiment: ATG_HNF6_CIS: Attagene CIS-FACTORIAL HepG2 Assay for human Hepatocyte Nuclear Factor 6 (HNF6) (AID 2282952); details: HepG2 Attagene cis-factorial HNF6 reporter transcription; actives raise or lower the signal
# Hepatocyte nuclear factor 6 (Homo sapiens), sequence (Q9UBC0 whole entry, looked up, the tested form may be a part): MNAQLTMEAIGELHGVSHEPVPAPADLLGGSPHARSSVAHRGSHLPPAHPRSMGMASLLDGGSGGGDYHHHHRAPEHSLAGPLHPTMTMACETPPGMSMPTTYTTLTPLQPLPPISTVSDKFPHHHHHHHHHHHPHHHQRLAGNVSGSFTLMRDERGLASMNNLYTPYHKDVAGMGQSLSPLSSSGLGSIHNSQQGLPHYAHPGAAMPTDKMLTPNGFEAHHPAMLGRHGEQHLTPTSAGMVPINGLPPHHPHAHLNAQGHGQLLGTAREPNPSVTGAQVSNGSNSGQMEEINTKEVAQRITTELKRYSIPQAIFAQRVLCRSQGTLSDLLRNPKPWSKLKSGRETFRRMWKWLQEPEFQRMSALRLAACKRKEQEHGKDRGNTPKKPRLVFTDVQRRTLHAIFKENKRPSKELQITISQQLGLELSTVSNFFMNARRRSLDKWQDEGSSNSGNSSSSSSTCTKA
# How it was run: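 First, HepG2 cells were transfected with the multiplexed cis reporter library and dosed with chemical for 24 h. Next, RNA was reverse-transcribed, PCR-amplified and fluorescently labelled. Finally, HpaI-digested fragments were read by capillary electrophoresis.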
# [8] = molecular target: Heat shock factor protein 1 (Homo sapiens) (UniProt Q00613); experiment: ATG_HSE_CIS: Attagene CIS-FACTORIAL HepG2 Assay for human Heat Shock Transcription Factor 1 (HSE) (AID 2282953); details: HepG2 HSE cis-reporter, Attagene RNA transcription; actives raise or lower the signal
# Heat shock factor protein 1 (Homo sapiens), sequence (Q00613 whole entry, looked up): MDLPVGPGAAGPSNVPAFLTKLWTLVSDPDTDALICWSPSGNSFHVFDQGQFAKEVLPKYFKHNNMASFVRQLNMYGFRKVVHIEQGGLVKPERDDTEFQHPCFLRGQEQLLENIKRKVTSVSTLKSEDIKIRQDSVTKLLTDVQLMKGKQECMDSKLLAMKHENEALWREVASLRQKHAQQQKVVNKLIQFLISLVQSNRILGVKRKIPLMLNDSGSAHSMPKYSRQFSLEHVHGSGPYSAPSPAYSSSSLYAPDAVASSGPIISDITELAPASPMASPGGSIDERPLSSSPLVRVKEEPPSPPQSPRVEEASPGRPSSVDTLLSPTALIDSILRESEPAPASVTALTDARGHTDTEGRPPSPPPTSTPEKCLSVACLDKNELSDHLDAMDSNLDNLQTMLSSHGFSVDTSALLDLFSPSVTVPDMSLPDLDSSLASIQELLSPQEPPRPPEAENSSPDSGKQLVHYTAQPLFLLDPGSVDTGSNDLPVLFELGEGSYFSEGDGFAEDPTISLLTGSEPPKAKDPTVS
# How it was run: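 Liver-derived HepG2 cells carry transiently introduced multiple reporter units governed by cis promoters. Reporter RNA measured 24 h post-dose through reverse transcription, PCR amplification, fluorescent labelling and capillary electrophoresis, normalised to DMSO.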
# [9] = ATG_MRE_CIS: Attagene CIS-FACTORIAL HepG2 Assay for human Metal Responsive Element (MRE) (AID 2282954); details: HepG2 MRE cis-reporter transcription, Attagene multiplex; actives raise or lower the signal
# How it was run: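 Multiplexed cis-reporter assay in human HepG2 liver cells, 24 h incubation with test chemical. Reporter transcripts measured by RT-PCR and capillary electrophoresis; values from bidirectional curve fitting versus DMSO.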
# [10] = ATG_PBREM_CIS: Attagene CIS-FACTORIAL HepG2 Assay for human Phenobarbital-responsive Enhancer Module (PBREM) (AID 2282955); details: HepG2 PBREM cis-reporter, Attagene multiplexed transcription; actives raise or lower the signal
# How it was run: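 Reporter mRNA read by RT-PCR, 6-FAM primer extension, HpaI digestion and capillary electrophoresis. Transfected HepG2 cells, 24 h compound exposure. Gain or loss of signal fitted bidirectionally relative to DMSO baseline.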
# [11] = molecular target: Paired box protein Pax-6 (Homo sapiens) (UniProt P26367); experiment: ATG_Pax6_CIS: Attagene CIS-FACTORIAL HepG2 Assay for human Paired Box 6 (PAX6) (AID 2282956); details: HepG2 CIS-FACTORIAL PAX6 reporter transcription, RNA readout; actives raise or lower the signal
# Paired box protein Pax-6 (Homo sapiens), sequence (P26367 whole entry, looked up): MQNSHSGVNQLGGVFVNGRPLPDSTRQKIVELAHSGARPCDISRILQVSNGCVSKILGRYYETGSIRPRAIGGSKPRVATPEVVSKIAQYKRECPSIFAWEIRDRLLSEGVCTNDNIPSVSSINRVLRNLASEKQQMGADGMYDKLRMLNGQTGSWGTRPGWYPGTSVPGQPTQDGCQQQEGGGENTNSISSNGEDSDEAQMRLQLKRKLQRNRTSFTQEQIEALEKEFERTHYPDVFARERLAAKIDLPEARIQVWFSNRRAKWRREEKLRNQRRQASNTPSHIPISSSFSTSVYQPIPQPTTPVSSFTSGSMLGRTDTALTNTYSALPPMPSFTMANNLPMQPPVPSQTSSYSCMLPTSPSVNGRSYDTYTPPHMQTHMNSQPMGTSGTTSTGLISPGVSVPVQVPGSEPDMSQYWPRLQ
# How it was run: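 Values derive from bidirectional curve fitting of reporter mRNA signal relative to DMSO. HepG2 cells bearing transfected cis-regulated MRTUs were exposed for 24 h; transcripts were read by RT-PCR and capillary electrophoresis.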
# [12] = ATG_PXRE_CIS: Attagene CIS-FACTORIAL HepG2 Assay for human Pregnane X Receptor Element (PXRE) (AID 2282957); details: HepG2 Attagene CIS-FACTORIAL PXRE reporter, mRNA; actives raise or lower the signal
# How it was run: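 After a 24 h chemical incubation, total RNA from transfected HepG2 cells was reverse-transcribed and reporter cDNA amplified, FAM-labeled, HpaI-digested and sized by capillary electrophoresis. DMSO served as baseline for bidirectional curve fitting.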
# [13] = ATG_PPRE_CIS: Attagene CIS-FACTORIAL HepG2 Assay for human Peroxisome Proliferator-activated Response Element (PPRE) (AID 2282958); details: HepG2 PPRE cis-element reporter, Attagene transcription factor profiling; actives raise or lower the signal
# How it was run: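 Read-out: fluorescent reporter mRNA fragments resolved by capillary electrophoresis after RT-PCR. HepG2 cells carried transiently transfected PPRE-driven cis reporter constructs and were dosed for 24 h; gain or loss of signal fitted relative to DMSO.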
# [14] = ATG_RORE_CIS: Attagene CIS-FACTORIAL HepG2 Assay for human RAR-related Orphan Receptor Element (RORE) (AID 2282959); details: HepG2 Attagene cis-factorial RORE reporter, mRNA; actives raise or lower the signal
# How it was run: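 Readout: fluorescent reporter mRNA by RT-PCR plus capillary electrophoresis, 24 h after dosing transfected HepG2 cells. Endogenous transcription factor activity on a cis promoter element is measured. Gain or loss of signal fitted against DMSO.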
# [15] = ATG_Sox_CIS: Attagene CIS-FACTORIAL HepG2 Assay for human SRY-box transcription factor (SOX) (AID 2282960); details: HepG2 Attagene cis-factorial SOX reporter, mRNA; actives raise or lower the signal
# How it was run: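 Read-out: fluorescent RT-PCR products of SOX1-linked reporter transcripts resolved by capillary electrophoresis, fitted bidirectionally against DMSO. Transiently transfected HepG2 cells, 24 h after chemical exposure, endogenous transcription factor activity.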
# [16] = molecular target: Transcription factor Sp1 (Homo sapiens) (UniProt P08047); experiment: ATG_Sp1_CIS: Attagene CIS-FACTORIAL HepG2 Assay for human Specificity Protein 1 (Sp1) (AID 2282961); details: HepG2 Sp1 cis-reporter transcription, actives raise or lower the signal
# Transcription factor Sp1 (Homo sapiens), sequence (P08047 whole entry, looked up): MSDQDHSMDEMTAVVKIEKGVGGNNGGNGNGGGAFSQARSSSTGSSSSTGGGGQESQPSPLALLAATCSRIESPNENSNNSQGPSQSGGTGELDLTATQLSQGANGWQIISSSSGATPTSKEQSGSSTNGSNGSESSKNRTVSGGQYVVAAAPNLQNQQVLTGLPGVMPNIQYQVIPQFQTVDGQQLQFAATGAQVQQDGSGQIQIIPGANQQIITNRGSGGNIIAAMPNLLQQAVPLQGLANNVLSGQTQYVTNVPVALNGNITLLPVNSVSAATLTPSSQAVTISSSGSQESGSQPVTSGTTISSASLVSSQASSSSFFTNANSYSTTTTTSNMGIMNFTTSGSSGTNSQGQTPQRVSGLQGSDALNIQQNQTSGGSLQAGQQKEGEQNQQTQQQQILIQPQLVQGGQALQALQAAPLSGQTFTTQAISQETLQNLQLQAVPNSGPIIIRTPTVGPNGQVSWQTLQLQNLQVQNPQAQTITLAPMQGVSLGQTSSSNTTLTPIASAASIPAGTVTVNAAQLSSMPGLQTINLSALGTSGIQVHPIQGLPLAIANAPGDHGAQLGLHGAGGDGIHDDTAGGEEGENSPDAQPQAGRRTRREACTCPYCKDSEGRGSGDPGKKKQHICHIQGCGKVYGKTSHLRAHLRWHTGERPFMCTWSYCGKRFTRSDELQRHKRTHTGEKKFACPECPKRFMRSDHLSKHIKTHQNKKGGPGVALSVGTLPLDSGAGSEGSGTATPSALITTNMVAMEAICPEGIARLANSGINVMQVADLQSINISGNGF
# How it was run: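 Read-out: fluorescence of 6-FAM-labeled, HpaI-digested RT-PCR products separated by capillary electrophoresis. HepG2 cells carried transfected cis-element reporter units and were exposed to chemicals for 24 h; gain or loss of signal fitted relative to DMSO.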
# [17] = ATG_SREBP_CIS: Attagene CIS-FACTORIAL HepG2 Assay for human Sterol Regulatory Element Binding (SREBP) (AID 2282962); details: HepG2 Attagene cis-factorial SREBP reporter, mRNA; actives raise or lower the signal
# How it was run: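 Values derive from bidirectional curve fitting with DMSO as baseline. The underlying measurement is reporter mRNA from cis-element-regulated units in transiently transfected HepG2, quantified by RT-PCR and capillary electrophoresis after 24 h exposure.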
# [18] = molecular target: Signal transducer and activator of transcription 3 (Homo sapiens) (UniProt P40763); experiment: ATG_STAT3_CIS: Attagene CIS-FACTORIAL HepG2 Assay for human Signal Transducer and Activator of Transcription 3 (STAT3) (AID 2282963); details: HepG2, Attagene cis-factorial STAT3 reporter transcription; actives raise or lower the signal
# Signal transducer and activator of transcription 3 (Homo sapiens), sequence (P40763 whole entry, looked up): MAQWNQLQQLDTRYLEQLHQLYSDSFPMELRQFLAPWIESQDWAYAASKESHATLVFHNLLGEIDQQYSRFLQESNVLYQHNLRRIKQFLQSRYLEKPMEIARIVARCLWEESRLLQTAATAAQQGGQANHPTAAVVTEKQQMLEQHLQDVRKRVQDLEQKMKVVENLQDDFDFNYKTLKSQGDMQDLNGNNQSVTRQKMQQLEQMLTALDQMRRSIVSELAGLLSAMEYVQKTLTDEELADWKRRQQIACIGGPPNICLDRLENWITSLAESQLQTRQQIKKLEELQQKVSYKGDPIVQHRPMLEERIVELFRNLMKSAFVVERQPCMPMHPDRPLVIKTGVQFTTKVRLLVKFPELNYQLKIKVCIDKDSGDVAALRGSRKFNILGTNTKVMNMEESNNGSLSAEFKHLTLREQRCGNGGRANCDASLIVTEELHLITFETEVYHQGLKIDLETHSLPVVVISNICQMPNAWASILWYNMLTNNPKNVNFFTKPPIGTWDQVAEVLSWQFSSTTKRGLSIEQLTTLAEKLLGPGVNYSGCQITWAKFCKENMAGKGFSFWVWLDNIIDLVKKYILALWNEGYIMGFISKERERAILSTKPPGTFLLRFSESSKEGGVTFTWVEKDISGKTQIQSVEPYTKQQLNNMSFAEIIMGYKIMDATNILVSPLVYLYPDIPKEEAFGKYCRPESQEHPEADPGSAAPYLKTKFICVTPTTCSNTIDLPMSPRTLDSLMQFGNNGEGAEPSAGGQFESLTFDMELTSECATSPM
# How it was run: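 Cis-factorial format: endogenous transcription factors in HepG2 drive transfected reporter units. After 24 h treatment, reporter RNA was reverse-transcribed, amplified, FAM-labelled and HpaI-digested before CE analysis; activity scored in both directions against DMSO.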
# [19] = ATG_TA_CIS: Attagene CIS-FACTORIAL HepG2 Assay for human TA Basal Promoter (AID 2282964); details: HepG2 Attagene CIS-factorial TA basal promoter reporter; actives raise or lower the signal
# How it was run: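 Background internal-marker endpoint from a 52-component HepG2 cis-reporter panel. Cells treated 24 h; reporter transcripts quantified via RT-PCR and CE fluorescence against DMSO baseline.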
# [20] = ATG_GRE_CIS: Attagene CIS-FACTORIAL HepG2 Assay for human Glucocorticoid Response Elements (GRE) (AID 2282947); details: HepG2 GRE cis-reporter, Attagene multiplex mRNA; actives raise or lower the signal
# How it was run: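 Multiplexed cis-reporter mRNA induction, HepG2, 24 h post-dose. RT-PCR, FAM-labelled, HpaI-digested amplicons by CE. Bidirectional fit vs DMSO.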
compound,measurement,setting,value
NC(=O)c1c(Cl)cccc1Cl,outcome,[1],inactive
same,outcome,[2],inactive
same,outcome,[3],inactive
same,outcome,[4],inactive
same,outcome,[5],inactive
same,outcome,[6],inactive
same,outcome,[7],inactive
same,outcome,[8],inactive
same,outcome,[9],inactive
same,outcome,[10],inactive
same,outcome,[11],inactive
same,AC50,[12],0.104 µM (active)
same,outcome,[13],inactive
same,outcome,[14],inactive
same,outcome,[15],inactive
same,outcome,[16],inactive
same,outcome,[17],inactive
same,outcome,[18],inactive
same,outcome,[19],inactive
C=CC(C)(CCC=C(C)C)OC(=O)CC (stereo not given),outcome,[1],inactive
same,outcome,[2],inactive
same,outcome,[20],inactive
same,outcome,[4],inactive
same,outcome,[5],inactive
same,outcome,[6],inactive
same,outcome,[7],inactive
same,outcome,[8],inactive
same,outcome,[11],inactive
same,AC50,[12],31 µM (active)
same,outcome,[14],inactive
same,outcome,[15],inactive
same,outcome,[16],inactive
same,outcome,[17],inactive
same,outcome,[18],inactive
same,outcome,[19],inactive
O=S1(=O)CC(Cl)(Cl)C(Cl)(Cl)C1,outcome,[1],inactive
same,AC50,[2],5.49 µM (active)
same,outcome,[20],inactive
same,AC50,[3],1.37 µM (active)
same,outcome,[5],inactive
same,outcome,[6],inactive
same,outcome,[7],inactive
same,outcome,[8],inactive
same,AC50,[9],6.29 µM (active)
same,AC50,[11],5.97 µM (active)
same,outcome,[12],inactive
same,outcome,[13],inactive
same,outcome,[14],inactive
same,outcome,[15],inactive
same,outcome,[16],inactive
same,outcome,[17],inactive
same,outcome,[18],inactive
same,outcome,[19],inactive
CN1CCc2cccc3c2[C@H]1Cc1ccc(O)c(O)c1-3,outcome,[1],inactive
same,outcome,[2],inactive
same,outcome,[20],inactive
same,AC50,[3],13.3 µM (active)
same,outcome,[4],inactive
same,outcome,[5],inactive
same,outcome,[7],inactive
same,outcome,[8],inactive
same,outcome,[10],inactive
same,outcome,[11],inactive
same,AC50,[12],1.26 µM (active)
same,outcome,[15],inactive
same,outcome,[16],inactive
same,AC50,[17],13.3 µM (active)
same,outcome,[18],inactive
same,outcome,[19],inactive
CC(O)COCC(C)O (stereo not given),outcome,[1],inactive
same,outcome,[2],inactive
same,outcome,[20],inactive
same,outcome,[3],inactive
same,outcome,[5],inactive
same,outcome,[6],inactive
same,outcome,[7],inactive
same,outcome,[8],inactive
same,outcome,[9],inactive
same,outcome,[12],inactive
same,outcome,[13],inactive
same,outcome,[14],inactive
same,outcome,[15],inactive
same,outcome,[16],inactive
same,outcome,[17],inactive
same,outcome,[18],inactive
same,outcome,[19],inactive
OC[C@H]1O[C@@H](O[C@H]2[C@H](O)[C@@H](O)[C@H](O)O[C@@H]2CO)[C@H](O)[C@@H](O)[C@H]1O,outcome,[1],inactive
same,outcome,[2],inactive
same,outcome,[20],inactive
same,outcome,[5],inactive
same,outcome,[6],inactive
same,outcome,[7],inactive
same,outcome,[9],inactive
same,outcome,[10],inactive
same,outcome,[11],inactive
same,outcome,[13],inactive
same,outcome,[15],inactive
same,outcome,[16],inactive
same,outcome,[17],inactive
same,outcome,[18],inactive
same,outcome,[19],inactive
O=C1CCC(=O)N1,outcome,[1],inactive
same,outcome,[2],inactive
same,outcome,[20],inactive
same,outcome,[3],inactive
same,outcome,[5],inactive
same,AC50,[6],28.2 µM (active)
same,outcome,[7],inactive
same,outcome,[8],inactive
same,outcome,[9],inactive
same,outcome,[12],inactive
same,outcome,[13],inactive
same,outcome,[14],inactive
same,outcome,[15],inactive
same,outcome,[16],inactive
same,outcome,[17],inactive
same,outcome,[18],inactive
same,outcome,[19],inactive
COc1ccc2[nH]cc(CCNC(C)=O)c2c1,outcome,[1],inactive
same,outcome,[2],inactive
same,outcome,[20],inactive
same,outcome,[3],inactive
same,outcome,[4],inactive
same,outcome,[5],inactive
same,outcome,[7],inactive
same,outcome,[8],inactive
same,outcome,[10],inactive
same,outcome,[11],inactive
same,outcome,[12],inactive
same,outcome,[13],inactive
same,outcome,[14],inactive
same,outcome,[15],inactive
same,outcome,[16],inactive
same,outcome,[17],inactive
same,outcome,[18],inactive
